# 14-3-3 Bad PPI – inhibitors of 14-3-3 zeta/Bad binding, primary screen, biochemical, TR-FRET, bovine 14-3-3 zeta; 14-3-3 protein zeta/delta (Bos taurus), P63103; 220,000 compounds, 0.71% hits; TR-FRET 14-3-3zeta/Dy647-pBad peptide displacement, 1 h; inhibition, % at 21.7 µM;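 active = inhibition above about 70%, limit read from the data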
# Target sequence (P63103 whole entry, looked up): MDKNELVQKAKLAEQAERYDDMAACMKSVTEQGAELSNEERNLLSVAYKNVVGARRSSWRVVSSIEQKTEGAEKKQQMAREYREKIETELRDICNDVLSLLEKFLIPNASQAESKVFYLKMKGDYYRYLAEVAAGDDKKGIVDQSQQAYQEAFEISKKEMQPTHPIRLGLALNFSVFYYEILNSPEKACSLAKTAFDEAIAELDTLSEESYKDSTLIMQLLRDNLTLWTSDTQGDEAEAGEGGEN
# Mcl1 Noxa PPI – Mcl-1/Noxa binding inhibitors, primary screen, biochemical, TR-FRET, 1536-well. Induced myeloid leukemia cell differentiation protein Mcl-1 (Homo sapiens), Q07820. TR-FRET Mcl-1/Noxa peptide binding, 2 h. inhibition, % at 21.7 µM. 220,000 compounds, 1.5% hits. AID 1022, 2008;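 active = compounds that cut the protein-peptide binding signal by more than 50% relative to plate controls in a single-dose test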;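 note: His-tagged Mcl-1 with rhodamine Noxa BH3 peptide and terbium anti-His antibody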
# Mcl-1 Bim block – inhibitors of Bim peptide binding to Mcl-1, primary screen, biochemical, bead-based flow cytometry, multiplex; Induced myeloid leukemia cell differentiation protein Mcl-1 (Homo sapiens), Q07820; Bim peptide-Mcl-1 binding; inhibition, % at 10 µM; 190,000 compounds, 0.1% hits; AID 1009, 2008; in the data active = inhibition above about 40%
# Mcl1 Bid PPI – Mcl-1/Bid binding inhibitors, primary screen, biochemical, TR-FRET, 1536-well | TR-FRET Mcl-1/Bid-Dy647 peptide binding | inhibition, % at 21.7 µM | 220,000 compounds, 0.97% hits | Induced myeloid leukemia cell differentiation protein Mcl-1 (Homo sapiens), Q07820 | AID 1021, 2008;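 active = compounds that cut the binding signal by more than half at the single screening dose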;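 note: His-tagged Mcl-1 with europium anti-His antibody binding Bid BH3 peptide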
# MCL1-BIM inh – inhibitors of MCL1 binding to BIM-BH3, primary screen, biochemical, fluorescence polarization | Induced myeloid leukemia cell differentiation protein Mcl-1 (Homo sapiens), Q07820 | GST-MCL1 / FITC-Bim-BH3 fluorescence polarization | 320,000 compounds, 0.68% hits | inhibition, % at 10.9 µM;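 active = inhibition above the mean inhibition of all tested compounds plus 3 SD, set per campaign, cut at about 40% in these data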;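 note: higher means more loss of mP so more displacement of Bim peptide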
# BCLXL inh confirm – Bcl-xL inhibitors blocking Bim BH3 binding, confirmation, counter-screen for MCL1 inhibitor project, biochemical, fluorescence polarization; inhibition, % at 10.9 µM; 1,700 compounds, 54% hits; GST-Bcl-xL / FITC-Bim BH3 peptide FP binding; shares compounds with MCL1-BIM inh;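 active = inhibition above a cutoff equal to the mean inhibition of all tested compounds plus 3 SD, cut at about 30% in these data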
# Target sequence (Q07817 whole entry, looked up): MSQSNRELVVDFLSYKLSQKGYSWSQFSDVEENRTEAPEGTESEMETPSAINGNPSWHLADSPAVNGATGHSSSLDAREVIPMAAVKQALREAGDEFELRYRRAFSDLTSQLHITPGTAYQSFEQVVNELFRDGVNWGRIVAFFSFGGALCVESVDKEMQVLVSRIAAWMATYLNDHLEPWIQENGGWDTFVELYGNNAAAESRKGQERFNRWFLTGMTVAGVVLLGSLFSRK
# MCL1 BIM confirm – inhibitors of MCL1 binding to BIM-BH3, confirmation, biochemical, fluorescence polarization, triplicate; 1,700 compounds, 61% hits; GST-MCL1 / FITC-Bim-BH3 fluorescence polarization; inhibition, % at 10.9 µM; shares compounds with MCL1-BIM inh;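 active = inhibition above the average of all tested compounds plus 3 SD, cut at about 40% in these data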
# A number is an active result; i = inactive; nt = no result shown; + = active, no number; [ ] = dose if it differs, or a comment. Most compounds without a hit are left out; they make up all but 2.5% or so of the library.
SMILES,14-3-3 Bad PPI,Mcl1 Noxa PPI,Mcl-1 Bim block,Mcl1 Bid PPI,MCL1-BIM inh,BCLXL inh confirm,MCL1 BIM confirm
CCCCn1c(=O)[nH]c(=O)c2c1nc(-c1ccc3ccccc3c1)n2CC,i,i,i,i,i,nt,nt
O=C1CC(c2ccc3ccccc3c2)NN1 (configuration not stated),nt,nt,nt,nt,42,i,i
Cc1ccc(Cl)cc1NC(=S)N(Cc1ccco1)C(C)c1cccs1 (configuration not stated),i,i,i,i,i,nt,nt
CCOC(=O)c1c(NC(=O)CC2SC(N)=NC2=O)sc2c1CCC(C)C2 (configuration not stated),i,i,i,i,i,nt,nt
CC(C)CNC(=O)NC(=O)COc1ncnc2sccc12,i,i,i,i,53.9,i,i
COc1ccc(NS(=O)(=O)c2cccc(C(=O)Nc3cccc(C(=O)O)c3)c2)cc1,nt,nt,nt,nt,68,i,i
COC(=O)[C@]1(Cc2ccccc2)N[C@H](c2ccc(-c3ccc(OC)cc3)cc2)[C@@H]2C(=O)N(C)C(=O)[C@@H]21,nt,nt,nt,nt,i,nt,nt
O=c1[nH]c(C(Cl)Cl)nc2sc3c(c12)CCN(Cc1ccccc1)C3,i,94,i,i,102,56,78
CCc1cc2ccc(C)cc2nc1SCC(=O)Nc1cc(C)on1,i,i,i,i,i,nt,nt
CCC(C)(C)n1nnnc1C(C(C)C)N(Cc1cccnc1)Cc1ccco1 (configuration not stated),i,i,i,i,i,nt,nt
O=C(CCc1nnc(CCCCc2ccccc2)o1)NCCN1CCCCC1=O,i,i,i,i,i,nt,nt
C=CCC1Cc2c(cccc2[N+](=O)[O-])C(CC=C)N1 (configuration not stated),i,i,i,i,i,nt,nt
N#Cc1c(SCC(=O)Nc2nccs2)sc2c(O)cc(=O)[nH]c12,nt,nt,nt,nt,49.6,i,i
Cc1cc(C)n(CCN(C)C(=O)CCc2nnc(CCC3CCCCC3)o2)n1,i,i,i,i,i,nt,nt
O=C1CC(N2CCN(c3ncccn3)CC2)C(=O)N1CCc1ccccc1 (configuration not stated),i,i,i,i,i,nt,nt
O=C(c1ccco1)N1CCN(C(=O)c2cc(-c3ccccc3)nc3ccccc23)CC1,i,i,i,i,i,nt,nt
COc1ccccc1N(CC(=O)NCc1ccco1)S(=O)(=O)c1ccc(C)cc1,nt,nt,nt,nt,46.7,33.1,79.0
COc1cccc(Nc2ccc(Nc3cccc(OC)c3)nn2)c1,i,i,i,i,i,nt,nt
CCOC(=O)C1=C(C)NC(C)=C(C(=O)OCC)C1C(=O)OCC(N)=O,i,i,i,i,110,i,i
Clc1cccc(C2Nc3cccc4cccc(c34)N2)c1,nt,nt,nt,nt,46.4,i,41.0
C=CCn1c(=O)[nH]c2nc3cc(N=CN(C)C)c(C)cc3nc2c1=O,i,i,nt,i,+,185.6,+
Cc1c(Cl)cnc(NC(=O)COC(=O)C(NC(=O)c2ccco2)C(C)C)c1Cl (configuration not stated),i,nt,i,i,i,nt,nt
CCCSc1nnc(NC(=O)CSc2sc3c(O)cc(=O)[nH]c3c2C#N)s1,nt,nt,nt,nt,i,nt,nt
O=C(CCN1C(=O)C2CCCCC2C1=O)Nc1nc(-c2ccc(F)c(F)c2)cs1 (configuration not stated),i,i,i,i,i,nt,nt
Cc1cc(C=C2C(=O)c3ccccc3C2=O)c(C)n1C,i,i,i,i,70.7,33.6,55.4
SMILES,14-3-3 Bad PPI,Mcl1 Noxa PPI,Mcl-1 Bim block,Mcl1 Bid PPI,MCL1-BIM inh,BCLXL inh confirm,MCL1 BIM confirm
Cc1ccc2nc(-c3ccncc3)cc(C(=O)NCCc3ccc(F)cc3)c2c1,i,i,i,i,i,nt,nt
Cc1ccc(C(c2nnnn2CC2CCCO2)N2CCN(C(=O)c3ccco3)CC2)cc1 (configuration not stated),i,i,i,i,i,nt,nt
COc1cccc2c1-c1c(O)cccc1C2=O,nt,nt,nt,nt,i,nt,nt
Cc1cccc(C)c1NC(=O)CSc1nnc(-c2ccco2)c(-c2ccco2)n1,i,102,i,i,96,i,i
COc1cc(C(=S)N2CCN(c3ccccc3Cl)CC2)cc(O)c1O,i,60,i,i,58,34,71
COc1ccc(-c2cc(C(=O)O)c3ccccc3n2)c(OC)c1,i,i,i,i,i,nt,nt
O=C(Cn1cnc2sc(-c3ccccc3)cc2c1=O)NCc1ccco1,i,62,i,i,62,i,62
CC1(C(=O)N(CC(=O)NC2CCCC2)Cc2ccco2)CC(=O)N=C2C=CC=CN21 (configuration not stated),i,i,41.0,i,i,nt,nt
CC1(C)CC(=O)C(C=Nc2ccc(C(=O)c3ccccc3)cc2N=CC2=C(O)CC(C)(C)CC2=O)=C(O)C1,i,i,i,i,79.9,i,i
CCCCCC(=O)N/N=C/c1cc(Br)c(O)c(OC)c1,i,i,i,i,i,nt,nt
Cn1c(N)c(C(=O)COC(=O)c2cc(-c3ccccc3)nc3ccccc23)c(=O)n(Cc2ccccc2)c1=O,i,i,i,i,i,nt,nt
O=C(O)CN1C(=O)/C(=C\c2cc(Br)ccc2OCc2ccccc2F)SC1=S,nt,nt,nt,nt,46,i,i
CCCC1=NN2C(=N)/C(=C\c3ccc(SCc4ccco4)o3)C(=O)N=C2S1,i,84,i,i,80,i,i
Oc1oc(-c2ccccc2)nc1/C=N/c1ccccn1,i,i,i,i,i,nt,nt
O=c1c2ccccc2nc2c3ccccc3c(Cl)nn12,i,i,i,i,nt,nt,nt
O=C(c1ccco1)N1CCN(C(c2ccccc2)c2nnnn2Cc2cccs2)CC1 (configuration not stated),i,i,i,i,i,nt,nt
CCn1c(SCC(=O)N/N=C/C=C\c2ccco2)nc2ccccc21,i,i,i,i,48.1,i,i
O=C1CCCC2=C1C(c1ccco1)Nc1ccc3ccccc3c12 (configuration not stated),72[fluorescence artefact?],99,i,60,67,i,78
Cc1ccc(-n2nnnc2SCC(=O)Nc2ccc(N3CCN(C)CC3)cc2)c(C)c1,nt,nt,nt,nt,i,nt,nt
N#C/C(=C\c1ccc[nH]1)C(=O)Nc1ccccc1Cl,nt,nt,nt,nt,46.5,i,i
COc1ccc(NS(=O)(=O)c2ccc(Cl)s2)cn1,i,i,nt,i,78,72,94

# Assay outcomes as filed in PubChem.
